According to PubChem BioAssay (NCI):
Compounds without any hit were thinned out: in the full panel of roughly 83,000, 20% have a hit.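 Assay: single dose, 48 h. Readout: percent growth (0 = no net growth; negative = cell death). Active: <10.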 Activity calls are given as the source filed them.

What was measured:
Assay in all cases: NCI-60 one-dose screen, 48 h (100 = growth as untreated, 0 = no growth, -100 = all killed)
Settings in all cases: 10 µM unless noted
SR leukemia = system: SR leukemia
RPMI-8226 leukemia = system: RPMI-8226 leukemia
OVCAR-8 ovarian = system: OVCAR-8 ovarian
OVCAR-5 ovarian = system: OVCAR-5 ovarian
OVCAR-4 ovarian = system: OVCAR-4 ovarian
SK-OV-3 ovarian = system: SK-OV-3 ovarian
IGROV1 ovarian = system: IGROV1 ovarian
OVCAR-3 ovarian = system: OVCAR-3 ovarian
HS 578T breast = system: HS 578T breast
NCI/ADR-RES ovarian = system: NCI/ADR-RES ovarian

Row | SMILES | growth (SR leukemia) | growth (RPMI-8226 leukemia) | growth (OVCAR-8 ovarian) | growth (OVCAR-5 ovarian) | growth (OVCAR-4 ovarian) | growth (SK-OV-3 ovarian) | growth (IGROV1 ovarian) | growth (OVCAR-3 ovarian) | growth (HS 578T breast) | growth (NCI/ADR-RES ovarian)
1 | O=C(CCN1C(=O)/C(=C/c2ccc(F)cc2)SC1=S)N1CCOCC1 | 35% (inactive) | 52.2% (inactive) | 80.9% (inactive) | 79.1% (inactive) | 55.5% (inactive) | 91.5% (inactive) | 85.6% (inactive) | 78.7% (inactive) | 89% (inactive) | 78.2% (inactive)
2 | Cc1cc2c(cc1Cl)C(=O)/C(=C/c1ccccc1)O2 | 10.1% (inactive) | 26% (inactive) | -24.7% (active) | 75% (inactive) | 9.29% (active) | 71.4% (inactive) | -48.2% (active) | 26.8% (inactive) | 21% (inactive) | -19.8% (active)
3 | Cc1ccc([C@H]2C(C(=O)c3ccc(Cl)cc3)C3(N[C@@H]2c2ccccc2)C(=O)Nc2ccc(Br)cc23)cc1 (stereo not given in full) | 2.24% (active) | 40.7% (inactive) | 66.4% (inactive) | 73.2% (inactive) | 56.3% (inactive) | 79.4% (inactive) | 60.1% (inactive) | 64% (inactive) | 83.2% (inactive) | 55.5% (inactive)
4 | COc1ccc2c(c1)c(-c1cc3nc(-c4cn(C)c5ncc(Br)cc45)cc(N)n3n1)cn2C | -6.89% (active) | -0.77% (active) | -48.8% (active) | -47.6% (active) | 17.3% (inactive) | -55.6% (active) | -25.8% (active) | -18.6% (active) | -18.6% (active) | -30.3% (active)
5 | O=c1[nH]c2ccccc2cc1CSc1cccc(Nc2nccc(-c3ccc4ccccc4c3)n2)c1 | 89.5% (inactive) | 49.4% (inactive) | 74.9% (inactive) | 114% (inactive) | 69.4% (inactive) | 115% (inactive) | 102% (inactive) | 117% (inactive) | 105% (inactive) | 51.4% (inactive)
6 | COc1c(F)ccc(C(=O)Nc2ccc3nc(NC(=O)C4CCCN(S(=O)(=O)c5cccc(Cl)c5)C4)sc3c2)c1F (stereo not given) | 44.5% (inactive) | 42.8% (inactive) | 98.8% (inactive) | 102% (inactive) | 83.1% (inactive) | 105% (inactive) | 81.6% (inactive) | 105% (inactive) | 62.6% (inactive) | 80.5% (inactive)
7 | CCN(CC)CCOc1ccc(Nc2ncc3cc(-c4ccc(O)c(C#N)c4)c(=O)n(C)c3n2)cc1 | -8.11% (active) | 65% (inactive) | 92.8% (inactive) | 88.2% (inactive) | 89.3% (inactive) | 64.7% (inactive) | 46.9% (inactive) | 83.7% (inactive) | 76.5% (inactive) | 114% (inactive)
8 | CC1(C)CC[C@]2(C(=O)O)CC[C@]3(C)C(=CCC4[C@@]5(C)C[C@@H](O)[C@@H]6OC(c7ccccc7F)OC[C@@]6(C)C5CC[C@]43C)C2C1 (stereo not given in full) | 7.37% (active) | 10% (inactive) | 12% (inactive) | 28.2% (inactive) | 30.7% (inactive) | 12.7% (inactive) | 20% (inactive) | -11% (active) | 21.6% (inactive) | 6.19% (active)
9 | COc1ccc2[nH]cc(-c3nnc(N)nc3-c3c[nH]c4ncc(Br)cc34)c2c1 | 67.8% (inactive) | 76.8% (inactive) | 82.5% (inactive) | 97.9% (inactive) | 96.6% (inactive) | 76.2% (inactive) | 48.3% (inactive) | 104% (inactive) | 70.1% (inactive) | 97.9% (inactive)
10 | COc1ccc(-c2ccc(SCC(=O)NCCc3ccc(S(N)(=O)=O)cc3)nn2)cc1 | 63.9% (inactive) | 49.6% (inactive) | 88.8% (inactive) | 102% (inactive) | 77.2% (inactive) | 71.1% (inactive) | 82% (inactive) | 121% (inactive) | 89.8% (inactive) | 100% (inactive)
11 | C=C1CCC2C3(C)COC(c4ccco4)OC3CCC2(C)C1CC(Sc1ccccc1)C1=CCOC1=O (stereo not given) | 17.1% (inactive) | 3.83% (active) | 4.17% (active) | 60.9% (inactive) | 70.2% (inactive) | 141% (inactive) | 69.2% (inactive) | 37% (inactive) | 114% (inactive) | -17.6% (active)
12 | Cn1cc(-c2cc(N)n3nc(-c4cn(C)c5ncc(Br)cc45)cc3n2)c2cc(Br)cnc21 | -35.1% (active) | 5.51% (active) | 14.6% (inactive) | 70% (inactive) | -47.3% (active) | 104% (inactive) | 43.5% (inactive) | -68% (active) | 55.1% (inactive) | 14.9% (inactive)
13 | Cc1ccc(NCC(=O)Cn2cc(COc3ccc(C=Nc4cnc5ccccc5c4)cc3)nn2)cc1 | 103% (inactive) | 110% (inactive) | 103% (inactive) | 107% (inactive) | 113% (inactive) | 98.4% (inactive) | 112% (inactive) | 139% (inactive) | 106% (inactive) | 113% (inactive)
14 | O=C(N=Nc1c(O)[nH]c2ccc([N+](=O)[O-])cc12)c1ccc2nc(-c3ccccc3)[nH]c2c1 | 30.9% (inactive) | 110% (inactive) | 65.1% (inactive) | 107% (inactive) | 45.8% (inactive) | 96.9% (inactive) | 76.9% (inactive) | -13.2% (active) | 62.6% (inactive) | 103% (inactive)
15 | COc1cc(/C=C2\C(=N)N=C(SCc3nc4ccccc4[nH]3)NC2=O)ccc1O | 88.5% (inactive) | 85% (inactive) | 101% (inactive) | 109% (inactive) | 96.6% (inactive) | 103% (inactive) | 106% (inactive) | 103% (inactive) | 93.3% (inactive) | 99% (inactive)
16 | O=C1NC(=O)c2c1c1c3cc(Br)ccc3[nH]c1c1oc3ccc(F)cc3c21 | 4.79% (active) | 14.8% (inactive) | -44.7% (active) | 51.7% (inactive) | -88% (active) | -5.1% (active) | -46.9% (active) | -33.3% (active) | -34.9% (active) | 10% (inactive)
17 | O=C(COc1ccc(NC(=O)Nc2ccc(Cl)c(Cl)c2)cc1)N=Nc1c(O)[nH]c2ccc(Cl)cc12 | 3.93% (active) | 6.94% (active) | -48.4% (active) | -28% (active) | -16.6% (active) | -22.2% (active) | -48.6% (active) | -81.7% (active) | -13.7% (active) | 85.2% (inactive)
18 | O=C(Cn1nc(-c2ccccc2)ccc1=O)N/N=C/c1ccc(N2CCOCC2)cc1 | 85.9% (inactive) | 87.8% (inactive) | 102% (inactive) | 107% (inactive) | 93.9% (inactive) | 107% (inactive) | 113% (inactive) | 103% (inactive) | 86.6% (inactive) | 95.5% (inactive)
19 | CC12CC[C@@H]3[C@]4(C)COC(c5cn[nH]c5-c5ccc(Cl)cc5)O[C@@H]4CC[C@@]3(C)[C@@H]1CC(C1=CCOC1=O)O2 (stereo not given in full) | 16.5% (inactive) | 12% (inactive) | 55.5% (inactive) | 62.3% (inactive) | 39.5% (inactive) | 55% (inactive) | 51% (inactive) | 42.6% (inactive) | 51% (inactive) | 42.5% (inactive)
20 | O=C(c1ccc(OCCN2CCOCC2)cc1)C1[C@H](c2ccc(Cl)cc2)[C@@H](c2ccccc2)NC12C(=O)Nc1ccc(Cl)cc12 (stereo not given in full) | -46.3% (active) | 15.5% (inactive) | 39% (inactive) | 50.5% (inactive) | 48.3% (inactive) | 50.1% (inactive) | 24% (inactive) | 40.4% (inactive) | 59.1% (inactive) | 24.5% (inactive)
21 | COc1ccc2[nH]cc(-c3nnc(N)nc3-c3cn(C)c4ncc(Br)cc34)c2c1 | 49.6% (inactive) | 74.5% (inactive) | 75.8% (inactive) | 84.8% (inactive) | 69.1% (inactive) | 95.2% (inactive) | 58.4% (inactive) | 65.7% (inactive) | 55.7% (inactive) | 83.5% (inactive)
22 | Cc1ccc(NC(=O)CN2CCN(c3ncnc4c3cnn4-c3ccccc3)CC2)cc1 | 52.6% (inactive) | 75.8% (inactive) | 71.4% (inactive) | 98% (inactive) | 82.9% (inactive) | 112% (inactive) | 81.3% (inactive) | 103% (inactive) | 77.7% (inactive) | 79.5% (inactive)
23 | CN(C)CCn1c2ccccc2c2nc3ccc([N+](=O)[O-])cc3nc21 | 13% (inactive) | 20.3% (inactive) | -15.6% (active) | -0.168% (active) | 16.6% (inactive) | 8.18% (active) | 4.78% (active) | 7.62% (active) | 10.1% (inactive) | 8.38% (active)
24 | Nc1nc(-c2ccccc2)c(N=Nc2ccc([N+](=O)[O-])cc2Cl)s1 | 136% (inactive) | 53% (inactive) | 78.5% (inactive) | 107% (inactive) | 80.4% (inactive) | 82% (inactive) | 86.3% (inactive) | 74.8% (inactive) | 85% (inactive) | 89.6% (inactive)
25 | CCOC(=O)C(N=Nc1ccc(S(=O)(=O)N=C(N)N)cc1)C(C)=O (stereo not given) | 99.4% (inactive) | 98.5% (inactive) | 104% (inactive) | 104% (inactive) | 105% (inactive) | 138% (inactive) | 110% (inactive) | 113% (inactive) | 111% (inactive) | 113% (inactive)
26 | COc1ccc(/C=C/c2nc3ccccc3nc2Nc2cccc(C)c2)cc1 | 85.8% (inactive) | 95.7% (inactive) | 98% (inactive) | 108% (inactive) | 91.6% (inactive) | 95.9% (inactive) | 82.1% (inactive) | 104% (inactive) | 92.3% (inactive) | 105% (inactive)
